# According to PubChem BioAssay AID1159580 (chemical genetic matrix, 2015):
# Screen size: about 5,500 compounds; about 2,000 (36%) were called active. Roughly 18% stayed inconclusive and do not appear here. Some of the results follow. Values without a mark were called inactive. Cut-off read from the data, not from the text of the source: active = normalized growth mostly below about 0.91 (no sharp cut-off); inconclusive = no clear call, values can overlap the other calls; inactive = mostly above about 0.92.
# Test: chemical genetic growth profiling, strain panel (AID 1159580);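 note: tested at 20 µM; growth read once vehicle control cultures reached saturation at 30 °C; 1 = growth at the plate median or of vehicle wells; lower values mean less growth of the strain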
# Details: growth OD
smiles,measurement,setting,value
O=C(O)c1ccccc1-c1c2cc(Br)c(=O)cc-2oc2[c]([Hg])c(O)c(Br)cc12,normalized growth,"S. cerevisiae deletion strains, locus YKL009W, strain mrt4, active compounds read low",0.924
same,normalized growth,"S. cerevisiae deletion strains, locus YKL068W, active compounds read low",0.565 (active)
same,normalized growth,"S. cerevisiae deletion strains, locus YKL085W, strain MDH1 (second series), active compounds read low",0.0686 (active)
same,normalized growth,"S. cerevisiae deletion strains, locus YKL085W, strain MDH1, active compounds read low",0.0686 (active)
same,normalized growth,"S. cerevisiae deletion strains, locus YKL160W, strain elf1, active compounds read low",0.0872 (active)
same,normalized growth,"S. cerevisiae deletion strains, locus YKL190W, strain CNB1, active compounds read low",0.575 (active)
same,normalized growth,"S. cerevisiae deletion strains, locus YKR001C, strain vps1, active compounds read low",0.101 (active)
same,normalized growth,"S. cerevisiae deletion strains, locus YKR026C, strain gcn3, active compounds read low",1.05
same,normalized growth,"S. cerevisiae deletion strains, locus YKR091W, strain srl3, active compounds read low",1.04
same,normalized growth,"S. cerevisiae deletion strains, locus YLL001W, strain dnm1, active compounds read low",1.03
same,normalized growth,"S. cerevisiae deletion strains, locus YLL026W, active compounds read low",1.04
same,normalized growth,"S. cerevisiae deletion strains, locus YLL041C, strain sdh2, active compounds read low",1.02
same,normalized growth,"S. cerevisiae deletion strains, locus YLR027C, strain aat2, active compounds read low",1.04
same,normalized growth,"S. cerevisiae deletion strains, locus YLR039C, strain RIC1, active compounds read low",0.949
same,normalized growth,"S. cerevisiae deletion strains, locus YLR058C, strain SHM2, active compounds read low",0.992
same,normalized growth,"S. cerevisiae deletion strains, locus YLR102C, strain apc9, active compounds read low",0.081 (active)
same,normalized growth,"S. cerevisiae deletion strains, locus YLR113W, strain HOG1, active compounds read low",0.485 (active)
same,normalized growth,"S. cerevisiae deletion strains, locus YLR221C, strain rsa3, active compounds read low",1
same,normalized growth,"S. cerevisiae deletion strains, locus YLR258W, strain gsy2, active compounds read low",1.04
same,normalized growth,"S. cerevisiae deletion strains, locus YLR262C, strain YPT6 (second series), active compounds read low",1.09
same,normalized growth,"S. cerevisiae deletion strains, locus YLR262C, strain YPT6, active compounds read low",0.68
same,normalized growth,"S. cerevisiae deletion strains, locus YLR268W, strain sec22, active compounds read low",0.106 (active)
same,normalized growth,"S. cerevisiae deletion strains, locus YLR320W, strain mms22, active compounds read low",1.02
same,normalized growth,"S. cerevisiae deletion strains, locus YLR330W, strain CHS5, active compounds read low",0.0829 (active)
same,normalized growth,"S. cerevisiae deletion strains, locus YLR342W, strain FKS1 (second series), active compounds read low",0.132 (active)
same,normalized growth,"S. cerevisiae deletion strains, locus YLR342W, strain FKS1, active compounds read low",1.02
same,normalized growth,"S. cerevisiae deletion strains, locus YLR357W, strain rsc2, active compounds read low",1
same,normalized growth,"S. cerevisiae deletion strains, locus YLR370C, strain arc18, active compounds read low",1.04
same,normalized growth,"S. cerevisiae deletion strains, locus YLR371W, strain rom2, active compounds read low",0.0749 (active)
same,normalized growth,"S. cerevisiae deletion strains, locus YLR384C, strain iki3, active compounds read low",1.02
same,normalized growth,"S. cerevisiae deletion strains, locus YLR418C, strain cdc73, active compounds read low",0.166 (active)
same,normalized growth,"S. cerevisiae deletion strains, locus YML016C, strain PPZ1, active compounds read low",0.0683 (active)
same,normalized growth,"S. cerevisiae deletion strains, locus YML032C, strain rad52, active compounds read low",0.99
same,normalized growth,"S. cerevisiae deletion strains, locus YML120C, strain ndi1, active compounds read low",1.03
same,normalized growth,"S. cerevisiae deletion strains, locus YML124C, strain tub3, active compounds read low",0.779 (active)
same,normalized growth,"S. cerevisiae deletion strains, locus YMR058W, strain fet3, active compounds read low",1.02
same,normalized growth,"S. cerevisiae deletion strains, locus YMR078C, strain ctf18, active compounds read low",0.484 (active)
same,normalized growth,"S. cerevisiae deletion strains, locus YMR125W, strain sto1, active compounds read low",1.02
same,normalized growth,"S. cerevisiae deletion strains, locus YMR129W, active compounds read low",1.04
same,normalized growth,"S. cerevisiae deletion strains, locus YMR205C, strain PFK2, active compounds read low",1.09
same,normalized growth,"S. cerevisiae deletion strains, locus YMR223W, strain ubp8, active compounds read low",0.0739 (active)
same,normalized growth,"S. cerevisiae deletion strains, locus YMR231W, strain pep5, active compounds read low",1.03
same,normalized growth,"S. cerevisiae deletion strains, locus YMR263W, strain SAP30, active compounds read low",0.943
same,normalized growth,"S. cerevisiae deletion strains, locus YMR307W, strain GAS1, active compounds read low",0.228 (active)
same,normalized growth,"S. cerevisiae deletion strains, locus YNL067W, strain RPL9B, active compounds read low",0.814 (active)
same,normalized growth,"S. cerevisiae deletion strains, locus YNL071W, strain lat1, active compounds read low",1.01
same,normalized growth,"S. cerevisiae deletion strains, locus YNL128W, strain TEP1, active compounds read low",0.196 (active)
same,normalized growth,"S. cerevisiae deletion strains, locus YNL153C, strain GIM3, active compounds read low",0.89
same,normalized growth,"S. cerevisiae deletion strains, locus YNL183C, strain NPR1, active compounds read low",0.513 (active)
same,normalized growth,"S. cerevisiae deletion strains, locus YNL209W, strain ssb2, active compounds read low",1.03
same,normalized growth,"S. cerevisiae deletion strains, locus YNL233W, strain BNI4, active compounds read low",0.104 (active)
same,normalized growth,"S. cerevisiae deletion strains, locus YNL248C, strain rpa49, active compounds read low",1.02
same,normalized growth,"S. cerevisiae deletion strains, locus YNL250W, strain rad50, active compounds read low",0.0998 (active)
same,normalized growth,"S. cerevisiae deletion strains, locus YNL271C, strain bni1, active compounds read low",0.0638 (active)
same,normalized growth,"S. cerevisiae deletion strains, locus YNL298W, strain CLA4, active compounds read low",0.062 (active)
same,normalized growth,"S. cerevisiae deletion strains, locus YNL307C, strain MCK1, active compounds read low",0.072 (active)
same,normalized growth,"S. cerevisiae deletion strains, locus YNL322C, strain KRE1 (second series), active compounds read low",1.05
same,normalized growth,"S. cerevisiae deletion strains, locus YNL322C, strain KRE1, active compounds read low",0.914 (active)
same,normalized growth,"S. cerevisiae deletion strains, locus YNR049C, strain mso1, active compounds read low",1.02
same,normalized growth,"S. cerevisiae deletion strains, locus YNR052C, strain pop2, active compounds read low",0.937
same,normalized growth,"S. cerevisiae deletion strains, locus YOL006C, strain TOP1, active compounds read low",0.153 (active)
same,normalized growth,"S. cerevisiae deletion strains, locus YOL012C, strain htz1",0.228
same,normalized growth,"S. cerevisiae deletion strains, locus YOL147C, strain pex11, active compounds read low",0.995
same,normalized growth,"S. cerevisiae deletion strains, locus YOR001W, strain rrp6, active compounds read low",1.04
same,normalized growth,"S. cerevisiae deletion strains, locus YOR061W, strain CKA2, active compounds read low",0.155 (active)
same,normalized growth,"S. cerevisiae deletion strains, locus YOR069W, strain VPS5, active compounds read low",0.494 (active)
same,normalized growth,"S. cerevisiae deletion strains, locus YOR070C, strain gyp1, active compounds read low",1.02
same,normalized growth,"S. cerevisiae deletion strains, locus YOR080W, strain dia2, active compounds read low",1.02
same,normalized growth,"S. cerevisiae deletion strains, locus YOR083W, strain WHI5, active compounds read low",1.03
same,normalized growth,"S. cerevisiae deletion strains, locus YOR106W, strain vam3, active compounds read low",0.952
same,normalized growth,"S. cerevisiae deletion strains, locus YOR136W, strain idh2, active compounds read low",0.0743 (active)
same,normalized growth,"S. cerevisiae deletion strains, locus YOR144C, strain elg1, active compounds read low",1.02
same,normalized growth,"S. cerevisiae deletion strains, locus YOR184W, strain ser1, active compounds read low",0.143 (active)
same,normalized growth,"S. cerevisiae deletion strains, locus YOR231W, strain MKK1, active compounds read low",0.345 (active)
same,normalized growth,"S. cerevisiae deletion strains, locus YOR265W, strain rbl2, active compounds read low",1.04
same,normalized growth,"S. cerevisiae deletion strains, locus YOR270C, strain vph1, active compounds read low",1.31 [resistant] (active)
same,normalized growth,"S. cerevisiae deletion strains, locus YOR290C, strain snf2, active compounds read low",1.07
same,normalized growth,"S. cerevisiae deletion strains, locus YOR316C, strain cot1, active compounds read low",0.0634 (active)
same,normalized growth,"S. cerevisiae deletion strains, locus YPL051W, strain arl3, active compounds read low",1
same,normalized growth,"S. cerevisiae deletion strains, locus YPL055C, strain LGE1, active compounds read low",0.226 (active)
same,normalized growth,"S. cerevisiae deletion strains, locus YPL078C, strain atp4, active compounds read low",1.04
same,normalized growth,"S. cerevisiae deletion strains, locus YPL106C, strain sse1, active compounds read low",0.909
same,normalized growth,"S. cerevisiae deletion strains, locus YPL240C, strain hsp82, active compounds read low",1.03
same,normalized growth,"S. cerevisiae deletion strains, locus YPL241C, strain CIN2, active compounds read low",0.987
same,normalized growth,"S. cerevisiae deletion strains, locus YPL256C, strain CLN2, active compounds read low",0.487 (active)
same,normalized growth,"S. cerevisiae deletion strains, locus YPR119W, strain clb2, active compounds read low",0.0719 (active)
same,normalized growth,"S. cerevisiae deletion strains, locus YPR141C, strain kar3, active compounds read low",0.254 (active)
same,normalized growth,"S. cerevisiae deletion strains, locus YPR163C, strain tif3, active compounds read low",0.0765 (active)
same,normalized growth,"S. cerevisiae deletion strains, locus YPR167C, strain met16, active compounds read low",0.0655 (active)
same,normalized growth,"S. cerevisiae deletion strains, strain wtn01, active compounds read low",0.062 (active)
same,normalized growth,"S. cerevisiae strains, strain wild type, active compounds read low",0.196 (active)
